Where “and” joins values, the source holds several entries; their conditions need not be identical. Identical values can stand only once. Records with an inconclusive call do not appear. Calls of active or inactive are those of the source. How the source made its calls, unless noted: active means hit-call score of the fitted dose curve at least 0.9, where 1 is the maximum; inactive means score below 0.9.
How the values were obtained:
[1] = BSK_3C_Vis: BioMAP Diversity Plus: 3C Assay for Morphology Visualization (AID 2283025); conditions: primary human endothelial cells (HUVEC);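 further: fitted both ways so gain or loss versus DMSO counts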;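 on AC50: light microscopy image of cell morphology used as background control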
Outline: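 Endothelial cells from human umbilical vein were treated with test chemicals for 24 h and inspected by light microscopy for changes in cell conformation.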

[2] = read-out: Transforming growth factor beta 1 (TGFb1), TGFB1 (gene 7040); assay: BSK_BE3C_TGFb1: BioMAP Diversity Plus: BE3C Assay for Transforming growth factor beta 1 (TGFb1) Biomarker Activity (AID 2283036;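 further: TGF-b1 protein level measured by ELISA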); conditions: primary human bronchial epithelial cells; actives raise or lower the signal
Outline: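 In this human primary bronchial epithelial system, an ELISA quantified TGF-b1 one day after dosing. Endpoint changes in either direction were fitted relative to DMSO.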

[3] = BSK_CASM3C_SRB: Viability Assessment in the BioMAP Diversity Plus: CASM3C Assay (AID 2283050); conditions: primary human coronary artery smooth muscle cells;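 further: total protein by SRB staining as cytotoxicity measure in parallel cultures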
[4] = read-out: Transforming growth factor beta 1 (TGFb1), TGFB1 (gene 7040); assay: BSK_KF3CT_TGFb1: BioMAP Diversity Plus: KF3CT Assay for Transforming growth factor beta 1 (TGFb1) Biomarker Activity (AID 2283072); conditions: primary human keratinocytes with fibroblasts; actives raise or lower the signal
Outline: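 Signal changes in either direction, relative to DMSO, define activity here. TGF-b1 is read by ELISA from a human keratinocyte-fibroblast co-culture 24 h post-dose.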

CD38, CD38 (gene 952) = assay: BSK_SAg_CD38: BioMAP Diversity Plus: SAg Assay for CD38 Biomarker Activity (AID 2283087); conditions: primary human HUVEC with PBMC; actives raise or lower the signal
Outline: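 Fluorescence ELISA of cell-surface CD38 served as the read-out, with either increase or decrease fitted against DMSO controls. Cells were a human umbilical vein endothelium plus PBMC co-culture under SEB/TSST-1 stimulation, measured 24 h after dosing.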

CD69, CD69 (gene 969) = assay: BSK_SAg_CD69: BioMAP Diversity Plus: SAg Assay for CD69 Biomarker Activity (AID 2283089); conditions: primary human HUVEC with PBMC; actives raise or lower the signal;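 on AC50: cell surface CD69 protein quantified by ELISA with fluorescence detection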
Outline: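 Values derive from bidirectional fitting relative to DMSO vehicle. Cells: umbilical vein endothelium plus peripheral blood mononuclear cells, treated 24 h before fluorescent ELISA for CD69.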

[5] = read-out: Monocyte Chemoattractant Protein-1 (MCP1), CCL2 (gene 6347); assay: BSK_SAg_MCP1: BioMAP Diversity Plus: SAg Assay for Monocyte Chemoattractant Protein-1 (MCP1) Biomarker Activity (AID 2283090); conditions: primary human HUVEC with PBMC; actives raise or lower the signal
Outline: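 MCP-1 levels in the endothelial–PBMC SAg co-culture were quantified by ELISA at 24 h post-dosing; both increases and decreases versus DMSO scored. Cytotoxicity monitored by SRB total protein in parallel cultures.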

[6] = read-out: Monokine induced gamma interferon (MIG), CXCL9 (gene 4283); assay: BSK_SAg_MIG: BioMAP Diversity Plus: SAg Assay for Monokine induced gamma interferon (MIG) Biomarker Activity (AID 2283092); conditions: primary human HUVEC with PBMC; actives raise or lower the signal
Outline: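 Values reflect bidirectional fitting of ELISA-measured MIG against DMSO vehicle, taken 24 h after dosing of a co-culture of human umbilical vein endothelial cells and peripheral blood mononuclear cells.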

[7] = BSK_SAg_Proliferation: Cell Proliferation Assessment in the BioMAP Diversity Plus: SAg Assay (AID 2283095); conditions: primary human HUVEC with PBMC;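 further: relative cell number as total protein by SRB absorbance in sub-confluent culture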
Outline: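 Readout is SRB-stained protein (560 nm) in a primary human HUVEC and PBMC co-culture; sub-confluent cultures are read at 96 h. Activity is fitted bidirectionally using DMSO as baseline.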

[8] = BSK_SAg_SRB: Viability Assessment in the BioMAP Diversity Plus: SAg Assay (AID 2283096); conditions: primary human HUVEC with PBMC;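 further: cells read one day after compound addition; hits may be either gain or loss of signal compared with DMSO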
Outline: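 Endothelial/PBMC primary human co-culture; compound 24 h; fix 10% TCA, stain 0.1% SRB, A560; protein content as cytotoxicity proxy; bidirectional curve fit, DMSO = baseline.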

[9] = read-out: Secreted IgG (sIgG), gene 3500; assay: BSK_BT_sIgG: BioMAP Diversity Plus: BT Assay for Secreted IgG (sIgG) Biomarker Activity (AID 2284226); conditions: primary human B cells with PBMC
Outline: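 Secreted IgG from a human primary B cell–PBMC co-culture was measured by ELISA 24 hours after dosing, with DMSO defining baseline activity.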

[10] = BSK_BT_Bcell_Proliferation: Viability Assessment in the BioMAP Diversity Plus: BT Assay for B cell Proliferation (AID 2284227); conditions: primary human B cells with PBMC
Outline: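 Using a human primary B cell–PBMC co-culture, the assay measures total protein by sulforhodamine B absorbance as a gauge of proliferation after 72 h. Analysis followed the positive fitting direction with DMSO as baseline.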

[11] = read-out: Interleukin 6 (IL6), IL6 (gene 3569); assay: BSK_BT_xIL6: BioMAP Diversity Plus: BT Assay for Interleukin 6 (IL6) Biomarker Activity (AID 2284228); conditions: primary human B cells with PBMC
Outline: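 IL-6 secretion measured (Luminex xMAP) in human primary B cell + PBMC co-culture at 24 h of chemical exposure; DMSO served as negative control and activity baseline, with curves fitted for increase.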

[12] = read-out: Interleukin 17A (IL17A), IL17A (gene 3605); assay: BSK_BT_xIL17A: BioMAP Diversity Plus: BT Assay for Interleukin 17A (IL17A) Biomarker Activity (AID 2284229); conditions: primary human B cells with PBMC
Outline: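 Human primary B cells plus PBMC, treated 24 h with chemicals; supernatant IL-17A quantified on Luminex xMAP beads. Gain of signal over DMSO control scored as activity.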

[13] = read-out: Collagen I, COL1A1 (gene 1277); assay: BSK_MyoF_CollagenI: BioMAP Diversity Plus: MyoF Assay for Collagen I Biomarker Activity (AID 2284238); conditions: primary human lung fibroblasts
Outline: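 Measured by ELISA: Collagen I from human lung fibroblasts 24 h after compound addition, analysed for signal gain with DMSO as baseline; overt toxicity read from SRB staining of parallel cultures at the same time.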

[14] = read-out: Collagen III, COL3A1 (gene 1281); assay: BSK_MyoF_CollagenIII: BioMAP Diversity Plus: MyoF Assay for Collagen III Biomarker Activity (AID 2284239); conditions: primary human lung fibroblasts
Outline: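 Multiplexed cell assay in lung fibroblasts, harvested at 24 h post-dose. Collagen III detected by ELISA, with positive-direction fitting relative to DMSO vehicle.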

[15] = read-out: Interleukin 17F (IL17F), IL17F (gene 112744); assay: BSK_BT_xIL17F: BioMAP Diversity Plus: BT Assay for Interleukin 17F (IL17F) Biomarker Activity (AID 2284243); conditions: primary human B cells with PBMC
Outline: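 Luminex readout of IL-17F secretion, 24 h; cells: human B cells with PBMC; positive-direction analysis, DMSO control.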

[16] = target: Retinoic acid receptor alpha (Homo sapiens) (UniProt P10276); assay: ATG_RARa_TRANS: Attagene TRANS-FACTORIAL HepG2 Assay for human Retinoic Acid Receptor alpha (RARa) (AID 2283005; active means hit-call score of the fitted dose curve at least 0.9, where 1 is the maximum)
Outline: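 HepG2 cells transiently transfected with multiple reporter units expressing chimeric RARα-GAL4 fusion, with GAL4-UAS-driven reporters. After 24 h compound exposure, reporter mRNA induction quantified by RT-PCR and capillary electrophoresis with fluorescent labeling; gain-of-signal fitted relative to DMSO control.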

[17] = target: Estrogen receptor (Homo sapiens) (UniProt P03372); assay: ATG_ERa_TRANS: Attagene TRANS-FACTORIAL HepG2 Assay for human Estrogen Receptor alpha (ERa) (AID 2282970; active means hit-call score of the fitted dose curve at least 0.9, where 1 is the maximum); conditions: HepG2 Attagene TRANS ERa GAL4 reporter, mRNA
Outline: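 Multiplexed cell-based reporter format in HepG2: chimeric ERa-Gal4 protein drives GAL4-UAS reporter transcription. Fluorescent reporter mRNA quantified by capillary electrophoresis 24 hours after dosing; endpoint fitted as signal gain against DMSO.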

CD40, CD40 (gene 958) = assay: BSK_LPS_CD40: BioMAP Diversity Plus: LPS Assay for CD40 Biomarker Activity (AID 2283076); conditions: primary human HUVEC with PBMC; actives raise or lower the signal
Outline: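 Using a multiplexed primary human co-culture (umbilical vein endothelium plus PBMC), CD40 was read by ELISA 24 h after dosing, with cytotoxicity tracked by sulforhodamine B staining of parallel cultures and activity fitted bidirectionally versus DMSO.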

Measured: AC50

Retinoic acid receptor alpha (Homo sapiens), sequence (P10276 whole entry, looked up, the tested form may be a part): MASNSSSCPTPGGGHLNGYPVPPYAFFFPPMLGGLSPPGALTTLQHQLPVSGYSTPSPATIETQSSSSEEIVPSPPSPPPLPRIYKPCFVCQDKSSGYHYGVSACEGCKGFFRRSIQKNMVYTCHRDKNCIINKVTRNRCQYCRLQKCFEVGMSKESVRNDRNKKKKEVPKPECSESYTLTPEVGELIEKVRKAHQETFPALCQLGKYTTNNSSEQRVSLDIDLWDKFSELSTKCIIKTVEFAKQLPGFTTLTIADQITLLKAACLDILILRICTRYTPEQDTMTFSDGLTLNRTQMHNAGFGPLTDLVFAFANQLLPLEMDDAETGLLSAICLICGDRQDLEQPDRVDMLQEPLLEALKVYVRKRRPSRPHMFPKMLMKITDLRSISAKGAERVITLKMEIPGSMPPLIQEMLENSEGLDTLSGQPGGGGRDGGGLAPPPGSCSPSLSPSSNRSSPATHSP
Estrogen receptor (Homo sapiens), sequence (P03372 whole entry, looked up, the tested form may be a part): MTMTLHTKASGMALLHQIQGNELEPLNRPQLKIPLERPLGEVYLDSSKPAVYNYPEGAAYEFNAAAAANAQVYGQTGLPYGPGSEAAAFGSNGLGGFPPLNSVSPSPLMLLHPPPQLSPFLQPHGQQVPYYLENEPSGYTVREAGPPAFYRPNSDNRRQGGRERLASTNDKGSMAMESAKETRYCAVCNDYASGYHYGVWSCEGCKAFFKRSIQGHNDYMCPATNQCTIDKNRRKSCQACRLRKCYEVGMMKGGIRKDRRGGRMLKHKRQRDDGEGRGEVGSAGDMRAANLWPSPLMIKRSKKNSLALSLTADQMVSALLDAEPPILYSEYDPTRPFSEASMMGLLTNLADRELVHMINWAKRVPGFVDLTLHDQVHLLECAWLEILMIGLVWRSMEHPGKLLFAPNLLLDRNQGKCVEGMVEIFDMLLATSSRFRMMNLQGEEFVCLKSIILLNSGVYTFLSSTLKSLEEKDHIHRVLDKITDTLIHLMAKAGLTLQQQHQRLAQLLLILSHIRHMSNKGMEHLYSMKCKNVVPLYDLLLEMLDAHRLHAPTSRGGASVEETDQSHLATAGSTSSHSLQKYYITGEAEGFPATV

CCCCCCCCCCC1CO1 (stereo unspecified)
active: [1] 37.8 µM | [3] 31.6 µM | [4] 30.3 µM | CD69, CD69 (gene 969) 36.7 µM | [7] 32.5 µM | [13] 31.8 µM | [14] 31.2 µM
not listed: [16] | [17] | CD40, CD40 (gene 958)
inactive: all other assays above

CO[Si](CCCNCCN)(OC)OC
inactive: [16]

CCCCCCC1CCC(=O)O1 (stereo unspecified)
inactive: [17] | [16]

CN(C)c1ccc(C(c2ccccc2)c2ccc(N(C)C)cc2)cc1
inactive: [2] | [4] | [6] | [13] | [14]
active: [1] 13 µM | CD40, CD40 (gene 958) 20 µM | CD38, CD38 (gene 952) 20 µM | CD69, CD69 (gene 969) 20 µM | [5] 12.9 µM | [7] 11.7 µM | [8] 12.6 µM | [9] 11.8 µM | [10] 29 µM | [11] 14.6 µM | [12] 20 µM | [15] 29 µM

Cc1cccnc1
not listed: [16] | [17]
inactive: all other assays above

Cc1cc(-n2nc3ccc(Cl)cc3n2)c(O)c(C(C)(C)C)c1
not listed: [16] | [17]
inactive: all other assays above

NC(=O)c1ccc(N)cc1
inactive: [16]

CCOC(=O)CC(=O)OCC
inactive: [16]

CCCC(=O)OC/C=C(\C)CCC=C(C)C
inactive: [17]

CN1CCCC1
inactive: [17] | [16]

CN(C)Cc1cc(C(C)(C)C)c(O)c(C(C)(C)C)c1
inactive: [3] | CD40, CD40 (gene 958) | CD38, CD38 (gene 952) | [5] | [6] | [8]
active: CD69, CD69 (gene 969) 20 µM and 15.4 µM | [7] 17.5 µM and 20 µM

CC(=O)c1nccs1
active: [17] 39.3 µM
inactive: [16]

C/C=C(\C)C(=O)OCC/C=C\CC
inactive: [16]

O=[N+]([O-])c1ccccc1C(F)(F)F
inactive: [16]

O=C1CCCCCCCCCCCCCC1
active: [17] 26.5 µM

c1cc[c]([Bi]([c]2ccccc2)[c]2ccccc2)cc1
active: [17] 4.16 µM

CC[N+](CC)(CC(=O)Nc1c(C)cccc1C)Cc1ccccc1 (tested in a mixture with another compound)
inactive: [3] | CD40, CD40 (gene 958) | CD38, CD38 (gene 952) | CD69, CD69 (gene 969) | [5] | [6] | [7] | [8]

O=[N+]([O-])c1ccc2nc[nH]c2c1
inactive: [17]

CC(C)CC(=O)O
inactive: [17]

CCCCCCCCCC/C=C/C1CC(=O)OC1=O (stereo unspecified)
not listed: [16] | [17]
inactive: all other assays above

CCC(C)(CCC(C)C)C(=O)O (stereo unspecified)
inactive: [16]
